Source: PubChem BioAssay AID720517 (National Center for Advancing Translational Sciences (NCATS), 2013)
Results filed as inconclusive are left out. Entries that show only a call come without a potency. Active and inactive are the calls of the source. Calls follow the shape of the dose curve; as a rule, active = well fitted activation curve with a large enough effect; inconclusive = small, poorly fitted or top-dose-only effect; inactive = flat fitted curve, though single readings scatter.

Test: qHTS for Inhibitors of Cell Surface uPA Generation: FP59 Counterscreen for Cherry-picked Compounds
Potency is read from the fitted curve at half-maximal effect.

Structure (SMILES) | Potency
CC(C)NC(=O)CN1CCC(c2nc3ccccc3[nH]2)CC1 | inactive
COc1cc(C(=O)N/N=C(\Cc2ncc[nH]2)c2ccccc2)cc(OC)c1OC | inactive
Cc1ccccc1C(=O)Nc1ccccc1N1CCCCC1 | inactive
CNC(=O)[C@@H]1CCC(=O)N1 | inactive
CC(C)CCN1C(=O)c2ccc(-c3nc4ccccc4c(=O)o3)cc2C1=O | inactive
NC(=O)c1ccc(NC(=O)CN2CCN(S(=O)(=O)c3ccc4ccccc4c3)CC2)cc1 | inactive
CC(NC(=O)NC1CCCCC1)C(c1cccs1)N1CCN(C)CC1 (configuration not stated) | inactive
Cc1cccc(-c2nc(CS(=O)CC(=O)NCc3cccs3)c(C)o2)c1 (configuration not stated) | inactive
CC1CC(C)(C)Nc2ccc(N=O)cc21 (configuration not stated) | inactive
CC(=O)c1ccc(N=C2SCCCN2C(=O)C2CCCCC2)cc1 | inactive
Cc1ccc(NC(=O)CCCn2c(=S)[nH]c3ccsc3c2=O)cc1C | inactive
O=C(Nn1cnnc1)c1ccc(Cl)cc1 | inactive
CCCN1CCN(CC(=O)Nc2nncs2)CC1 | inactive
CN(CCO)c1ccc(C(C(=O)c2ccccc2)c2ccc(N(C)CCO)cc2)cc1 | inactive
CC(C)C(=O)Nc1nnc(SCc2cccc(F)c2)s1 | inactive
CC1CCCN(S(=O)(=O)c2cccc([N+](=O)[O-])c2)C1 (configuration not stated) | inactive
Cc1ccc(S(=O)(=O)N2CCC(C(=O)OC(C)C(=O)NC3CCCCC3C)CC2)cc1 (configuration not stated) | inactive
O=C1C[C@@H]2CCN3C(=O)CCC[C@@H]([C@H]23)[C@H]1Cc1ccccc1 | inactive
COc1ccc(C2C(C(=O)c3ccc(C)o3)=C(O)C(=O)N2CC2CCCO2)cc1OC (configuration not stated) | inactive
COc1ccccc1-c1ccc(SCC(=O)NCCc2ccccc2)nn1 | inactive
O=C(CCCC(=O)N(c1cccc(F)c1)C(C(=O)NC1CCCC1)c1ccc(O)cc1)Nc1ccccn1 (configuration not stated) | inactive
Cc1cccc(NC(=O)C2CCCN(S(=O)(=O)c3cccc4cccnc34)C2)c1 (configuration not stated) | inactive
C=C(C(=O)O)C1CCC2(C)CCCC(C)(O)C2C1 (configuration not stated) | inactive
O=C(CCS(=O)(=O)c1ccc2c(c1)NC(=O)CS2)NCCc1ccc(Cl)cc1 | inactive

Structure (SMILES) | Potency
C=CC(=O)N1C/C(=C/c2ccccc2)C(=O)/C(=C\c2ccccc2)C1 | 13.1 µM (active)
CC1CCCN(C(=O)c2ccc(CNc3c(N4CCCCC4)c(=O)c3=O)cc2)C1 (configuration not stated) | inactive
CC1CC(=O)Nc2ccccc2N1C(=O)Cn1cnc2ccc(Br)cc2c1=O (configuration not stated) | inactive
CC(C)CNC(=O)COC(=O)CCC(=O)c1cccs1 | inactive
COc1ccc(-c2sc3ccccc3c2C#CCO)cc1 | inactive
C=CCOC(=O)C1=C(C)NC(C)=C(C(=O)OCC=C)C1c1cn(-c2ccccc2)nc1-c1ccco1 | inactive
COc1ncnc(NS(=O)(=O)c2ccc(N)cc2)c1OC | inactive
CCN(CC)C(=O)Cn1cc(/C=C(\C#N)C(=O)NC2CC2)c2ccccc21 | inactive
O=c1[nH]c2c(s1)C(c1ccc(O)cc1)C1C3CCC(C3)C1S2 (configuration not stated) | inactive
CCOCCOc1cc(NCc2ccccc2)c2ncn(C(C)C)c2c1 | inactive
Cn1c(=O)c2c(ncn2CCO)n(C)c1=O | inactive
C[C@H]([C@H](O)c1ccccc1)N(C)C(=O)CN | inactive
COc1ccc(CCNC(=O)COC(=O)CNS(=O)(=O)c2ccc(SC)c([N+](=O)[O-])c2)cc1 | inactive
COc1ccc(CCNC(=O)CSc2nc(N)c3c(C)c(C)oc3n2)cc1OC | inactive
O=C(Nc1ccc(N2CCOCC2)cc1)c1ccc(Cl)c(S(=O)(=O)N2CCCC2)c1 | inactive
CCOc1ccc(C2(C)CC(=O)N(C)C2=O)cc1 (configuration not stated) | inactive
C=CCn1c(=O)c(C(=O)NCCc2ccc(Cl)cc2)c(O)c2cc(OC)c(OC)cc21 | inactive
CCOC(=O)N1CCc2c(sc3nc4n(c(=O)c23)N=C(C)CS4)C1 | inactive
CCC(C)NC(=O)c1ccc2nc(-c3ccc(OC)c(OC)c3)c(-c3ccc(OC)c(OC)c3)nc2c1 (configuration not stated) | inactive
Cc1cccc(N2C(=O)c3cccc(Oc4ccc(Cl)cc4)c3C2=O)c1 | inactive
O=C(O)CCc1nn2c3ccccc3n(CC(=O)O)c2nc1=O | inactive
O=C(N/C(=C\c1cccc([N+](=O)[O-])c1)C(=O)N1CCOCC1)c1ccc([N+](=O)[O-])cc1 | inactive
CCc1ccc(NCc2nc(-c3ccccc3)no2)cc1 | inactive
Cc1cc(COc2ccccc2)oc1C(=O)O | inactive

Structure (SMILES) | Potency
CCOc1cc(C(=O)OCC(=O)c2cc(C)n(CC3CCCO3)c2C)ccc1OCC(=O)N1CCOCC1 (configuration not stated) | inactive
CCCOc1ccc(CC2CCC(=O)NC2=O)cc1 (configuration not stated) | inactive
COCCOC(=O)C1=C(C)NC(=O)NC1c1cccc2ccccc12 (configuration not stated) | inactive
CCOc1ccc(Cl)cc1/C=N/NC(=O)c1ccccc1 | inactive
CC(C)(C)OC(=O)C[C@@H]1C/C=C\C[C@@H](CC(=O)N(CCO)Cc2ccccc2)C(=O)N[C@H](Cc2c[nH]c3ccccc23)COC1=O | inactive
Cc1ccc(NC(=O)c2ccc(=O)[nH]n2)cc1S(=O)(=O)Nc1ccccc1Cl | inactive
O=C(NCCN1CCOCC1)c1ccccc1Cl | inactive
S=C(Nc1ccccc1Oc1ccccc1)NC1CCCC1 | inactive
Cc1ccc(S(=O)(=O)NCC(=O)N/N=C/c2ccc(Cl)cc2)cc1 | inactive
N#Cc1ccccc1Sc1ccccc1C(=O)Nc1ccc(Br)cc1 | inactive
Cc1ccc(S(=O)(=O)N2CCN(C(=O)c3n[nH]c(=O)c4ccccc34)CC2)cc1 | inactive
O=C(Nc1cccc(-c2nn[nH]n2)c1)c1ccc(Cl)s1 | inactive
COC(=O)c1ccc(N2CCN(c3ccccc3)CC2)c(NC(=O)C2CC2)c1 | inactive
c1csc(CN2CCOCC2)c1 | inactive
CCS(=O)c1scc(-c2ccc(Cl)cc2)c1C#N (configuration not stated) | inactive
Cc1ccc2nc(Nc3ccc(Cl)cc3)c3nncn3c2c1 | inactive
Cc1ccc(S(=O)(=O)N2CCC(C)CC2)cc1 | inactive
Cc1ccc(NS(=O)(=O)c2c(C)nc3sccn3c2=O)c(C)c1 | inactive
COc1ccc(C(=O)NCCOC(C)C)cc1OC1CCN(C(C)=O)CC1 | inactive
COc1cccc2c1Oc1ncccc1N(C(=O)CCC(=O)NCc1ccc(C)cc1)C2 | inactive
CC(O)[C@H]1CNC(=O)C(=O)N1CCc1cccc(F)c1 (some centres not stated) | inactive
COc1ccc(N2CCN(C3CCN(S(=O)(=O)c4ccc(F)cc4)CC3)CC2)cc1 | inactive
COc1ccc(NS(=O)(=O)c2cc3c(cc2C)NC(=O)CO3)c(OC)c1 | inactive
CCc1nccn1CCC(=O)N1CCc2c([nH]c3ccccc23)C1CC(C)C (configuration not stated) | inactive
